This is an account of results in PubChem BioAssay.

Values joined by “and” are separate entries in the source; they are usually repeats but may differ in a detail not shown here. Equal values may be shown once. A number with no mark means an inactive call.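 Rule for the calls: active = GFP response above 150% of the DMSO level; inconclusive = fewer than 70 events counted for a yeast strain; inactive = the rest.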

The assay can be described thus: yeast AGP1-GFP fluorescence change, single-dose – cell-based, flow cytometry, S. cerevisiae, cherry picks, confirmation (AID 2273).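 Note: median GFP channel fluorescence over the whole cell population gate.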 To be noted: S. cerevisiae AGP1-GFP strain, 3 h, at 10 µM.

For the molecule `COc1cc2c(cc1OC)C(c1ccccc1)=NCC2`, the GFP response, % of DMSO is 98.3%.

Regarding `O=[N+]([O-])c1ccc(O)c2ncccc12`, the GFP response, % of DMSO was 128%. `COc1ccc(C(=O)NCC2OCCc3ccccc32)cc1` (stereo not given): the GFP response, % of DMSO is 91.3%.

For `C1COC(NC(C2CC2)C2CC2)=N1`, the GFP response, % of DMSO was 105%. For `C[C@]12CC[C@@H]3c4ccc(O)cc4C(=O)C[C@H]3[C@@H]1CC[C@@H]2O`, the GFP response, % of DMSO is 97.2%. For `C#C[C@]1(O)CC[C@H]2[C@@H]3CCC4=CC(=O)CC[C@@H]4[C@H]3CC[C@@]21CC` the value was 95.7%; for `C[C@]12CCC(=O)C=C1CC[C@@H]1[C@@H]2[C@@H](O)C[C@@]2(C)[C@H]1CC[C@]2(O)C(=O)COC(=O)CCC(=O)O`, 98.9% and 99.3%. As for `O=C(O)CCNC(=O)c1ccccc1`, the GFP response, % of DMSO is 104%.

As for `COc1ccc(-c2noc(-c3ccccc3-c3ccccc3)n2)cc1`, the GFP response, % of DMSO is 101%. With `CC(=O)c1ccc(CCCCCCCCCC(=O)O)s1`, the GFP response, % of DMSO is 95.2%. For `CC(=O)OCC(=O)[C@@]1(O)CC[C@H]2[C@@H]3CCC4=CC(=O)CC[C@]4(C)[C@H]3[C@@H](O)C[C@@]21C` the value was 97%.

On to `CC(=O)Nc1ccccc1O`, for which the GFP response, % of DMSO was 98.7%. For `CC(C)CC(=O)Nc1ccc2oc(-c3ccncc3)nc2c1` the value was 95.9%; for `OC(CCN1CCCCC1)(c1ccccc1)c1ccccc1`, 96.3%; for `N=c1nc(N2CCCCC2)cc(N)n1O`, 98.9%. With `CC(=O)[C@@]1(O)CC[C@H]2[C@@H]3CCC4=CC(=O)CC[C@]4(C)[C@H]3[C@@H](O)C[C@@]21C` the figure was 103%; with `CN(C)CCCN1c2ccccc2Sc2ccc(Cl)cc21`, 94.3%; with `C[C@]12CCC(=O)C=C1CC[C@@H]1[C@@H]2[C@@H](O)C[C@@]2(C)[C@H]1CC[C@]2(O)C(=O)CO`, 99.2%. For `CC(=O)O[C@]1(C(C)=O)CC[C@H]2[C@@H]3C[C@H](C)C4=CC(=O)CC[C@]4(C)[C@H]3CC[C@@]21C` the value was 97.1%; for `Nc1[nH]c(=O)ncc1F`, 78.5%.
